Here are results for eleven molecules from the supplement of paper PMC7556523.

SMILES strings stand for the structures. Unmarked numbers belong to inactive results.

Experiment [1] deals with Sporothrix brasiliensis CBS 133006. Description: growth inhibition relative to untreated control; higher = more growth inhibition (more antifungal activity), active = 80 or more; extreme values may be limits of the assay. The following applies: 1 µM; 48 h. Put shortly:
(§1)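 Before testing, the reference isolates were kept in brain heart infusion broth with 2% glucose at 36°C for 7 days to give yeast-form cells. These cells, at 1 x 10^5 CFU/ml, received library compounds at a final 1 μM and were held 48 h at 35°C in 5% CO2. Growth was checked by eye under an inverted light microscope and quantified spectrophotometrically in quadruplicate, and the value is percent growth inhibition versus untreated cells.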

Experiment [2] relates to Sporothrix schenckii ATCC 32286. The experiment is described as above. The following applies: 1 µM; 48 h. Put shortly: as §1

Take `COc1ccc(-c2nn(C(C)C)c3ncnc(N)c23)cc1OC`: the figures for the growth inhibition in experiment [1] and in experiment [2] were 6% and 14.2%, respectively.

For the molecule `CCn1ncc2c(NC3CCOCC3)c(CNC(=O)c3ccnn3C)c(C)nc21`, the growth inhibition is 4.25% in experiment [1] and 0% in experiment [2].

`C[C@H](c1ccc2c(c1)CCCC2)N(C)c1ncc2c(N)nc(N)nc2n1`: the growth inhibition was 10% in experiment [1] and 0% in experiment [2].

Consider `COC(=O)c1ccc(F)cc1NS(=O)(=O)c1cccc(-c2cnn(Cc3ccccc3)c2)c1`, for which the growth inhibition was 12% in experiment [1] and 20.2% in experiment [2].

With `Cc1nnc(NC(=O)c2cn(-c3ccccc3)nc2-c2ccccc2C)o1`, the growth inhibition in experiment [1] is 1.5%; in experiment [2], 22.8%.

For `c1ccc(Oc2ccc(-c3cc(C4CCOCC4)[nH]n3)cc2)cc1`, the growth inhibition was 3% in experiment [1] and 2.75% in experiment [2].

Turning to `CC(Oc1ccccc1)C(=O)Nc1nc(-c2ccccn2)cs1` (configuration not stated), the growth inhibition in experiment [1] was 18%; in experiment [2], 0%.

Consider `COc1cc(CN2CCC3(C=Cc4ccccc43)CC2)cc2c1OCO2`, for which the growth inhibition in experiment [1] is 4.25%; in experiment [2], 3.25%.

`Cc1ccc2oc(-c3cc(NC(=O)Cc4ccccc4)ccc3Cl)nc2c1`: the values for the growth inhibition in experiment [1] and in experiment [2] were 14.5% and 11.2%, respectively.

`CS(=O)(=O)Cc1nc2ccccc2oc1=O`: the figures for the growth inhibition in experiment [1] and in experiment [2] were 21.8% and 4.75%, respectively.

For `COc1ccc(C2=NN(C3CCCCCC3)C(=O)[C@@H]3CC=CC[C@H]23)cc1OCCCCOc1ccc(-c2nnn[nH]2)cc1`, the results for the growth inhibition in experiment [1] and in experiment [2] were 2.5% and 9.5%, respectively.
